# Measurements as given in the supplement of paper PMC13380429.
# Columns and labels:
# [1] = test system: Vero E6 infected with SARS-CoV-2; test: morphology score (similarity to uninfected cells); higher = more like uninfected cells; conditions: 24 h
# [2] = test system: Vero E6 infected with SARS-CoV-2; test: SARS-CoV-2 infection rate relative to infected DMSO; higher = more infection, active = 60 or less; conditions: 24 h
SMILES,morphology score [1],SARS-CoV-2 infection rate [2]
CC(C)c1ccc2oc3nc(N)c(C(=O)O)cc3c(=O)c2c1 [amlexanox] (10 µM),-0.183,111% (inactive)
CCn1cc(C(=O)O)c(=O)c2ccc(C)nc21 [nalidixic-acid] (10 µM),-0.0613,106% (inactive)
Cc1cccc(N(C)C(=S)Oc2ccc3ccccc3c2)c1 [tolnaftate] (10 µM),0.136,104% (inactive)
COc1ccc(NS(=O)(=O)c2sc3ccc(Cl)cc3c2C)cc1N1CCNCC1 (10 µM),0.192,108% (inactive)
N=C(N)SCCc1ccc(OCc2ccc([N+](=O)[O-])cc2)cc1 (10 µM),0.268,85.5% (inactive)
N#C[C@@H]1CCCN1C(=O)CNC12CC3CC(CC(O)(C3)C1)C2 [vildagliptin] (10 µM),0.00182,91% (inactive)
C=CC(=O)Nc1ccc2ncnc(Nc3ccc(OCc4cccc(F)c4)c(Cl)c3)c2c1 (10 µM),-0.0546,102% (inactive)
CC1(C)[C@@H](O)CC[C@]2(C)[C@H]3C(=O)C=C4[C@@H]5C[C@@](C)(C(=O)O)CC[C@]5(C)CC[C@@]4(C)[C@]3(C)CC[C@@H]12 [enoxolone] (10 µM),0.00688,110% (inactive)
CC1CCc2c(N3CCC(O)CC3)c(F)cc3c(=O)c(C(=O)O)cn1c23 (centres undefined) [nadifloxacin] (10 µM),-0.0037,106% (inactive)
NCc1ccc(S(N)(=O)=O)cc1 [mafenide] (10 µM),0.136,91% (inactive)
CN1CCN(S(=O)(=O)c2ccc(-c3cnc(N)c(C(=O)Nc4cccnc4)n3)cc2)CC1 (0.833333 µM),0.224,99% (inactive)
O=C(O)[C@H]1CC[C@H](c2cc3cccnc3c(-c3cccc(F)c3)n2)CC1 (10 µM),0.315,103% (inactive)
CN1CC2c3ccccc3Oc3ccc(Cl)cc3C2C1 (centres undefined) [asenapine] (10 µM),0.67,41% (active)
Cc1nc2ccc(-n3ncc(C(=O)c4cc5ccccc5[nH]4)c3N)cc2[nH]1 (0.833333 µM),0.131,101% (inactive)
CC(C)C[C@H](NC(=O)N1CCCCCC1)C(=O)N[C@H](Cc1cn(C)c2ccccc12)C(=O)N[C@H](Cc1ccccn1)C(=O)O (10 µM),0.257,100% (inactive)
CCCN1CCCC(c2cccc(O)c2)C1 (stereo in doubt) [preclamol] (10 µM),-0.1,114% (inactive)
CCCCC(=O)N(Cc1ccc(-c2ccccc2-c2nnn[nH]2)cc1)[C@H](C(=O)O)C(C)C [valsartan] (10 µM),0.00713,98.5% (inactive)
COc1cc(-n2c(=S)[nH]c3ccccc3c2=O)c(Cl)cc1Cl [mdivi-1] (10 µM),-0.0304,112% (inactive)
O=C(Nc1cccc(C(F)(F)F)c1)Nc1ccc(Br)cc1-c1nnn[nH]1 (10 µM),-0.0612,108% (inactive)
CC(=O)[C@H]1CC[C@H]2[C@@H]3CC=C4C[C@@H](OC(=O)CCC(=O)O)CC[C@]4(C)[C@H]3CC[C@]12C [pregnenolone-succinate] (10 µM),-0.0431,104% (inactive)
O=C(O)c1ccc(S(=O)(=O)N(Cc2ccc(OC(F)(F)F)cc2)c2ncc(C(F)(F)F)cc2Cl)cc1 (10 µM),0.114,102% (inactive)

SMILES,morphology score [1],SARS-CoV-2 infection rate [2]
CS(=O)(=O)Oc1ccc2c(NC(N)=O)c(C(=O)c3ccc(Cl)cc3Cl)oc2c1 [lirimilast] (10 µM),0.204,101% (inactive)
NC(=O)[C@@H](CC1CC1)[C@@H](CCC(F)(F)F)C(=O)N[C@H]1N=C(c2ccccc2)c2cccc(F)c2NC1=O (10 µM),0.179,102% (inactive)
Oc1ccc2c3c1O[C@H]1[C@@H](O)CC[C@@]4(O)[C@@H](C2)N(CC2CCC2)CC[C@]314 [nalbuphine] (10 µM),-0.0532,114% (inactive)
Cc1ccc(-c2csc3ncnc(SCCC(=O)O)c23)cc1 (10 µM),0.15,103% (inactive)
O=C(NCCN1CCN(c2ncccn2)CC1)C12CC3CC(CC(C3)C1)C2 [adatanserin] (10 µM),0.159,109% (inactive)
COc1cc(-c2ncn(/C=C\C(=O)OC(C)C)n2)cc(C(F)(F)F)c1 (10 µM),-0.358,114% (inactive)
COc1cccc(C=NCCN=Cc2cccc(OC)c2[O-])c1[O-].[Cl-].[Mn+3] (10 µM),-0.0731,95% (inactive)
C[C@H](CCC(=O)NCCS(=O)(=O)O)[C@H]1CC[C@H]2[C@@H]3[C@H](O)C[C@@H]4C[C@H](O)CC[C@]4(C)[C@H]3C[C@H](O)[C@]12C [taurocholate] (10 µM),-0.0884,116% (inactive)
Nc1nc(NC[C@H]2CC[C@H](CNS(=O)(=O)c3cccc4ccccc34)CC2)nc2ccccc12 (0.833333 µM),-0.0427,93.5% (inactive)
Clc1cccc(-c2nnnn2Cc2cccnc2)c1Cl (10 µM),0.0426,99.5% (inactive)
CCOC(=O)C1=C(C)NC(c2ccccc2)=C(C(=O)OCc2ccc([N+](=O)[O-])cc2)[C@@H]1C#Cc1ccccc1 (10 µM),0.304,89% (inactive)
CC1(C)CCC2=C(O1)c1ccccc1C(=O)C2=O [beta-lapachone] (10 µM),0.361,78.5% (inactive)
CC(C)OC(=O)[C@H](C)N[P@@](=O)(OC[C@H]1O[C@@H](n2ccc(=O)[nH]c2=O)[C@](C)(F)[C@@H]1O)Oc1ccccc1 (10 µM),0.087,108% (inactive)
CN1C2CCC1CC(OC(=O)C(O)c1ccccc1)C2 (centres undefined) [Homatropine Bromide] (10 µM),0.0164,108% (inactive)
Nc1ccc(S(=O)(=O)Nc2nccs2)cc1 [sulfathiazole] (10 µM),0.0413,114% (inactive)
CN1CCC[C@@H]1CCSc1ccc(O)cc1 (10 µM),-0.0396,112% (inactive)
CC(C)C(=O)SCCCCC[C@H](NC(=O)OC(C)(C)C)C(=O)NC12CC3CC(CC(C3)C1)C2 (10 µM),-0.113,97% (inactive)
CC1(C)OC2(C)C(O)CC1CC2O (centres undefined) [epomediol] (10 µM),0.173,100% (inactive)
NCCc1cc(O)c(O)cc1O [oxidopamine] (10 µM),0.0957,102% (inactive)
O=S(=O)(O)c1cc(O)ccc1O [etamsylate] (10 µM),0.0853,94.5% (inactive)
Nc1n[n+]([O-])c2ccccc2[n+]1[O-] [tirapazamine] (10 µM),0.0691,99.5% (inactive)

SMILES,morphology score [1],SARS-CoV-2 infection rate [2]
C=C[C@@]1(C)CC(=O)[C@]2(O)[C@@]3(C)[C@@H](O)CCC(C)(C)[C@@H]3[C@H](OC(=O)CCN(C)C)[C@H](OC(C)=O)[C@@]2(C)O1 [colforsin-daproate] (0.833333 µM),0.5,88.5% (inactive)
O=C(OC(C(F)(F)F)C(F)(F)F)N1CCN(Cc2cccc(Oc3ccccc3)c2)CC1 (10 µM),-0.142,24.5% (active)
COc1cc(NC(=O)Nc2cccc(CNC(=O)O[C@H]3CCOC3)c2)ccc1-c1cnco1 [merimepodib] (10 µM),0.447,62.5% (inactive)
CC(C)(C)C(=O)Oc1ccc(S(=O)(=O)Nc2ccccc2C(=O)NCC(=O)O)cc1 [sivelestat] (10 µM),0.168,95% (inactive)
CCCCCCCCCC(=O)OC1(c2ccc(Cl)cc2)CCN(CCCC(=O)c2ccc(F)cc2)CC1 [haloperidol-decanoate] (10 µM),0.166,96% (inactive)
COc1ccc(CCC(=O)Nc2nc3ccc(Cl)cc3s2)cc1OC (10 µM),0.197,100% (inactive)
O=c1cc(-c2ccc(O)cc2)oc2cc(O)cc(O)c12 [apigenin] (10 µM),0.129,104% (inactive)
O=C1c2ccccc2C(Cc2ccncc2)(Cc2ccncc2)c2ccccc21 (10 µM),-0.0398,98% (inactive)
CCOC(=O)CC(=O)N1CCSC1COc1ccccc1OC (centres undefined) [moguisteine] (10 µM),0.165,99.5% (inactive)
NCCCC(O)(P(=O)(O)O)P(=O)(O)O [alendronate] (10 µM),0.102,110% (inactive)
O=C(O)c1cccc(-c2noc(-c3ccccc3F)n2)c1 [ataluren] (10 µM),-0.00572,112% (inactive)
Cc1c[nH]c2ncnc(N3CCC(CN)(C(=O)Nc4cccc(OC(=O)N(C)C)c4)CC3)c12 (10 µM),0.156,94% (inactive)
CC(C)(C)[C@]1(O)CCN2C[C@H]3c4ccccc4CCc4cccc(c43)[C@@H]2C1 [butaclamol] (10 µM),0.273,101% (inactive)
CC(=O)Nc1ncc([N+](=O)[O-])s1 [nithiamide] (10 µM),0.0207,90% (inactive)
C[C@@]1(c2cc(-c3cncnc3)c(F)cc2F)CCSC(N)=N1 (10 µM),0.151,106% (inactive)
"CC1(C)[C@H]2CC[C@]1(C)[C@@H](O)[C@H]2O [cis-exo-camphanediol-2,3] (10 µM)",0.0601,106% (inactive)
Fc1ccc(C(c2ccc(F)cc2)N2CCN(C/C=C/c3ccccc3)CC2)cc1 [flunarizine] (10 µM),0.364,69.5% (inactive)
Nc1nc(O)c2nc(Br)n([C@@H]3O[C@@H]4COP(=O)(O)O[C@H]4[C@H]3O)c2n1 [8-bromo-cGMP] (10 µM),0.0521,97% (inactive)
CC(=O)Nc1nnc(S(N)(=O)=O)s1 [acetazolamide] (10 µM),0.0392,85.5% (inactive)
CC(C)N(CC[C@H](c1ccccc1)c1cc(CO)ccc1O)C(C)C [5-hydroxymethyl-tolterodine] (10 µM),0.191,94.5% (inactive)
